Structures are written as SMILES. Out of some 400,000 compounds screened, about 13,000 (3.2%) were called active. Entries that show only a call come without a potency. Another 18% or so got no clear call; they are omitted. The sample holds actives, similar compounds and a random draw of the others, so the mix is not that of the screen. Calls come from the whole dose curve; as a rule, active = well fitted cell-killing curve with a large enough effect; inconclusive = small, poorly fitted or top-dose-only effect, or effect the other way; inactive = flat fitted curve, though single readings scatter.
Potency is the fitted concentration of half-maximal effect.

A short description of the assay: qHTS assay for MDR1-selective chemotherapeutics: Primary screen using the drug-selected MDR subline cells KB-V1. Note: nearly all actives have a fitted effect of over 60% in size. Conditions: KB-V1 MDR cells viability, CellTiter-Glo, 72 h; series mostly up to 46.1 µM. Summed up:
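Following 72 h at 37 degrees C with compound, KB-V1 cell viability was read by CellTiter-Glo luminescence, medium being phenol-red-free DMEM plus 10% FBS; concentration-response parameters came from normalized, curve-fitted qHTS data.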
Regarding `Nc1c(C(=O)Nc2ccc3c(c2)OCCO3)nnn1Cc1ccccc1`, the Potency result was “inactive”.

On to `CC(=O)NCCn1c(SCC(=O)Nc2ccc(C)cc2)nc2ccccc2c1=O`, for which the Potency entry is “inactive”.

`CCOc1ccccc1N1CCN(C(=O)c2ccc3[nH]c(C)c(C)c3c2)CC1`: the Potency is 6.51 µM (active).

In the case of `CC(=O)c1c(C)[nH]c(C(=O)COC(=O)c2cccc(S(=O)(=O)N(C)c3ccccc3)c2)c1C`, the Potency was 11.6 µM (active).

Consider `O=C(NCc1ccccc1Cl)c1csc([C@@H]2O[C@H](CO)[C@@H](O)[C@H]2O)n1`, for which the Potency result is “inactive”.

For `COC(=O)c1c(NC(=O)C2CC(C)=C(C)CC2C(=O)O)sc2c1CCCCC2` (centres undefined), the Potency entry is “inactive”.

On to `O=C(Nc1cccc2cccnc12)c1cccc(Cl)c1`, for which the Potency entry is “inactive”.

Take `O=C(C1CCN(S(=O)(=O)c2ccc(Br)s2)CC1)N1CCN(c2ccccc2)CC1`: the Potency entry was “inactive”.

For `N#Cc1ccccc1-n1c(N)c(C(=O)N2CCCC2)sc1=S`, the Potency was 16.4 µM (active).

On to `COc1ccc(OC)c(C(=O)NC2CCCc3c2cnn3-c2cc(C)cc(C)c2)c1` (centres undefined), for which the Potency result was “inactive”.

Turning to `N#Cc1ccc(Oc2ccc(C(F)(F)F)cc2NC(=O)c2ccc(F)cc2)cc1`, the Potency entry was “inactive”.

With `CCOC(=O)c1c(NC(=O)Cn2nc(C(F)(F)F)cc2C)sc2c1CCC2`, the Potency is 20.6 µM (active).

Consider `Clc1ccc(-c2nnc(SCc3nc4ccccc4s3)o2)cc1`, for which the Potency result was “inactive”.

As for `O=C(NCc1ccncc1)NC12CC3CC(CC(C3)C1)C2`, the Potency entry was “inactive”.

In the case of `CN(Cc1ccccc1)C(=O)c1cn(C)c2ccc(S(=O)(=O)N3CCCCC3)cc2c1=O`, the Potency entry was “inactive”.

With `NS(=O)(=O)c1ccc(NC(=O)C(=O)Nc2ccc3nc4n(c(=O)c3c2)CCCCC4)cc1`, the Potency entry was “inactive”.

`CC1(C(=O)NS(=O)(=O)c2ccccc2Cl)CCN1C(=O)c1cccc(F)c1` (centres undefined): the Potency result is “inactive”.

Consider `CCCc1nc2ccccc2n1C(C)C(=O)NC(C)(C)C` (centres undefined), for which the Potency result is “inactive”.

For `Cc1ccc(OCC(=O)Nc2ccccc2C(=O)NC2CC2)cc1`, the Potency is 8.2 µM (active).

`COCCNC(=O)c1cc2c(Br)ccc(Br)c2nc1N`: the Potency entry was “inactive”.

For `Cc1cc2nc(-c3ccc(NC(=O)c4cc5ccccc5o4)cc3)oc2cc1C`, the Potency result is “inactive”.

As to `COc1cccc(NC(=O)N(C)C[C@@H]2Oc3ncc(Br)cc3C(=O)N([C@@H](C)CO)C[C@H]2C)c1`, the Potency result is “inactive”.

On to `CC(C)Nc1ncnc2c1ncn2[C@H]1CN(Cc2ccncc2)C[C@@H](CO)O1`, for which the Potency result was “inactive”.

With `CCC(=O)N1CCc2cc(S(=O)(=O)NC(Cc3ccccc3)C(=O)NCc3ccccc3)ccc21` (centres undefined), the Potency result is “inactive”.

Source of the values: PubChem BioAssay AID1347076 (National Center for Advancing Translational Sciences (NCATS), 2019).
